The test system of experiment [1] is Zika virus NS2B-NS3 protease (unlinked complex). The experiment in a line: Primary screen GU Rhodamine qHTS for Zika virus inhibitors: Unlinked NS2B-NS3 protease assay (AID 1347159). Further: nearly all actives have a fitted effect of over 60% in size. Further: potency means the concentration at half of the fitted maximal effect. An outline of the steps:
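Enzyme 25 nM in Tris-HCl pH 8.0 + 0.01% Tween 20; compounds up to 114 microM, 15 min RT dark; + Rhod110 substrate 1.5 microM; read t0 and 15 min; delta fluorescence → % inhibition → 4-parameter Hill fit.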
In general terms: qHTS replaces the single test concentration by a dilution series.

Experiment [2] has as its system Zika virus NS2B-NS3 protease (linked construct). The experiment in a line: Primary screen NINDS Rhodamine qHTS for Zika virus inhibitors (AID 1347160). Further: nearly all actives have a fitted effect of over 55% in size. In outline: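 Enzyme (25 nM, linked NS2B-NS3) was preincubated 15 min with compound in 10 mM Tris-HCl pH 8.0, 0.01% Tween 20. Rhodamine110 substrate (1.5 microM) was then added and fluorescence read at start and after 15 min.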

Results filed as inconclusive are left out. Entries that show only a call come without a potency. A number with no mark means an inactive call. Active and inactive are the calls of the source. The call rests on the fitted dose curve; in most records, active means well fitted inhibition curve with a large enough effect; inconclusive means small, poorly fitted or top-dose-only effect; inactive means no such curve, though single readings can be large or run the other way.

Regarding `Nc1ccc(/C=C/C(=O)NCc2cc3cc(-c4ccc(C(=O)N5CCC(F)(F)CC5)cc4)cc(-c4ccc(F)cc4)c3o2)cn1`, the Potency entry in experiment [1] and in experiment [2] was “inactive” in each case.
As for `CC(O)/C=C/C1C(C)C(O[C@@H]2O[C@H](CO)[C@@H](O)[C@H](O)[C@H]2O)C(O)CC1(C)C` (stereo not given in full), the Potency entry in experiment [1] and in experiment [2] was “inactive” in each case.
Take `C/C=C/C(O)C1OC(=O)CC1Nc1ccc(C(=O)O)cc1` (stereo not given): the Potency entry in experiment [1] and in experiment [2] was “inactive” in each case.
For `CC1(C)CC[C@]2(CO[C@@H]3O[C@H](CO)[C@@H](O)[C@H](O)[C@H]3O)[C@@H](O)C[C@]3(C)C(=CCC4[C@@]5(C)CC[C@H](O[C@@H]6O[C@H](CO[C@@H]7O[C@H](CO[C@@H]8OC[C@@H](O)[C@H](O)[C@H]8O)[C@@H](O)[C@H](O)[C@H]7O)[C@@H](O)[C@H](O)[C@H]6O)C(C)(C)C5CC[C@]43C)[C@@H]2C1` (stereo not given in full), the Potency result in experiment [1] and in experiment [2] was “inactive” in each case.
With `Nc1nc2c(ncn2[C@@H]2O[C@@H]3COP(=O)(O)O[C@H]3[C@H]2O)c(=O)[nH]1`, the Potency result in experiment [1] and in experiment [2] was “inactive” throughout.
Consider `Cc1[nH]c2ccccc2c1CCNC(=O)c1ccccc1F`, for which the Potency entry in experiment [1] and in experiment [2] was “inactive” throughout.
Turning to `Cn1c(=O)n(-c2ccc(C(C)(C)C#N)cc2)c2c3cc(C#Cc4cccnc4)ccc3ncc21`, the Potency entry in experiment [1] and in experiment [2] was “inactive” each time.
`CC1(C)CC[C@]2(C(=O)O[C@@H]3O[C@H](CO[C@@H]4O[C@H](CO)[C@@H](O)[C@H](O)[C@H]4O[C@@H]4O[C@H](CO)[C@@H](O)[C@H](O)[C@H]4O)[C@@H](O)[C@H](O[C@@H]4O[C@H](CO)[C@@H](O)[C@H](O)[C@H]4O)[C@H]3O)CC[C@]3(C)C(=CCC4[C@@]5(C)CC[C@@H](O)[C@@](C)(C(=O)O[C@@H]6O[C@H](CO)[C@@H](O)[C@H](O)[C@H]6O)C5CC[C@]43C)[C@@H]2C1` (stereo not given in full): in experiment [1], the activity change, negative = inhibition is 14.6% [at 19.1 µM]. In experiment [2], the outcome is “inactive [at 10.7 µM]”.
For `CC(Oc1cc(-n2cnc3ccc(CN4CCN(C)CC4)cc32)sc1C(N)=O)c1ccccc1C(F)(F)F` (stereo not given), the Potency entry in experiment [1] and in experiment [2] was “inactive” throughout.
For the molecule `C=CC(=O)Nc1cc(Nc2nccc(-c3c[nH]c4ccccc34)n2)c(OC)cc1N(C)CCN(C)C`, the Potency result in experiment [1] and in experiment [2] was “inactive” in each case.
As for `O=C(CCc1ccccc1)N1CCC(O)(Cn2cnc3cc(Cl)ccc3c2=O)CC1`, the Potency result in experiment [1] and in experiment [2] was “inactive” in each case.
In the case of `CCC(O)(C(=O)OCc1ccccc1NC(=O)CCC(=O)O)C(C)O` (stereo not given), the Potency result in experiment [1] and in experiment [2] was “inactive” throughout.
For `COc1cc(O)cc(C)c1C(=O)O[C@H]1[C@@H](OC(C)=O)[C@H](n2ccc(=O)[nH]c2=O)O[C@@H]1CO`, the Potency result in experiment [1] and in experiment [2] was “inactive” each time.
In the case of `C=C1CCC2C(C)(C)C(O)CCC2(C)C1CCC(C)CCOC(C)=O` (stereo not given), the Potency in experiment [1] is 22.4 µM (active). Moreover, the Potency entry in experiment [2] is “inactive”.
In the case of `C=C1C(OC(C)=O)CCC2(C)CC3(OC)OC(=O)C(C)=C3CC12` (stereo not given), the Potency result in experiment [1] and in experiment [2] was “inactive” throughout.
For `O=C1CCC=CC1(O)C(=O)OCc1ccccc1O[C@@H]1O[C@H](CO)[C@@H](O)[C@H](O)[C@H]1O` (stereo not given in full), the Potency result in experiment [1] and in experiment [2] was “inactive” in each case.
Take `CC1CC(O)C2(OC1=O)OC1C(O)C3C4CCC5CC(OC6OC(CO)C(O)C(O)C6OC6OC(C)C(O)C(O)C6O)CCC5(C)C4CCC3(C)C1C2C` (stereo not given): the Potency result in experiment [1] and in experiment [2] was “inactive” each time.
`CN(C)C/C=C/C(=O)Nc1cccc(C(=O)Nc2ccc(Nc3nccc(-c4cccnc4)n3)cc2)c1`: the Potency in experiment [1] is 79.4 µM (active). In addition, in experiment [2], the Potency entry is “inactive”.
The matching figures for `Cc1cc(=O)oc2c(C=O)c(O)ccc12`: 79.4 µM (active) and “inactive”.
The matching figures for `C[C@@H]1C(=O)O[C@H]2[C@@H](O)C34[C@H]5C[C@@H](C(C)(C)C)C36[C@@H](OC(=O)[C@@H]6O)O[C@@]4(C(=O)O5)[C@@]12O` (stereo not given in full): “inactive” and “inactive”.
In the case of `COc1ccc(C2=N[C@@H](c3ccc(Cl)cc3)[C@@H](c3ccc(Cl)cc3)N2C(=O)N2CCNC(=O)C2)c(OC(C)C)c1`, the Potency result in experiment [1] and in experiment [2] was “inactive” each time.
As for `CCOc1cc(N2CCC(O)CC2)ccc1Nc1ncc2c(n1)N(C1CCCC1)CCC(=O)N2C`, the Potency result in experiment [1] and in experiment [2] was “inactive” throughout.
With `Cn1nc(C(C)(C)C)cc1C(=O)NC(Cc1cccc(Cl)c1)C(=O)NCC#N` (stereo not given), the Potency entry in experiment [1] and in experiment [2] was “inactive” each time.
Turning to `CC(C)[C@@](C)(O)[C@@H]1CN(c2nc(-c3[nH]nc4ncccc34)c(F)cc2Cl)CCN1`, the Potency entry in experiment [1] and in experiment [2] was “inactive” each time.
Regarding `COc1ccc(CNC(=O)c2cc(-c3cncc(C)c3)ncc2-c2nccs2)nc1OC`, the Potency entry in experiment [1] and in experiment [2] was “inactive” throughout.
As to `C[C@H]1Oc2cc(cnc2N)-c2c(nn(C)c2C#N)CN(C)C(=O)c2ccc(F)cc21`, the Potency result in experiment [1] and in experiment [2] was “inactive” in each case.
On to `CCOc1cc2ncc(C#N)c(Nc3ccc(F)c(Cl)c3)c2cc1NC(=O)/C=C/CN(C)C`, for which the Potency result in experiment [1] and in experiment [2] was “inactive” throughout.
With `CCOC(=O)C(CCc1ccccc1)NC(C)C(=O)N1C(=O)N(C)CC1C(=O)O` (stereo not given), the Potency entry in experiment [1] and in experiment [2] was “inactive” throughout.
Regarding `NC(=O)C(CCC(F)(F)F)N(Cc1ccc(-c2ncon2)cc1F)S(=O)(=O)c1ccc(Cl)cc1` (stereo not given), the Potency result in experiment [1] and in experiment [2] was “inactive” each time.
Regarding `C[C@@H]1O[C@@H](O[C@H]2[C@H](O)[C@@H](O)[C@H](O[C@H]3[C@H](O[C@H]4CC[C@@]5(C)C(=CC[C@@H]6C5CC[C@]5(C)[C@@H]7[C@H](C[C@@H]65)O[C@]5(CC[C@@](C)(CO[C@@H]6O[C@H](CO)[C@@H](O)[C@H](O)[C@H]6O)O5)[C@H]7C)C4)O[C@H](CO)[C@@H](O)[C@@H]3O)O[C@@H]2CO)[C@H](O)[C@H](O)[C@H]1O` (stereo not given in full), the Potency entry in experiment [1] and in experiment [2] was “inactive” each time.

Source of the values: PubChem BioAssay (NCATS).
